Measurements: the supplement of paper PMC11417369
Whole data set: some 25,000 sequences, median “ln(normalized median fluorescence intensity)” near 7.1, cut for the highest 2% near 10. The full list was thinned out, with the highest values kept by preference.

What follows are sequences tested on PfSIP2 AP2 domain 1 (GST-tagged) (assay: gcPBM binding intensity (ln(normalized median fluorescence intensity)); higher = stronger DNA binding).
Procedure, shortened: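 The binding buffer was 1× PBS containing 1% milk, 0.2 mg/ml BSA, 0.5% salmon testes DNA and 0.03% Triton X-100. In it, GST-tagged P. falciparum DNA-binding domains expressed in E. coli were applied for 1 h to an Agilent 4 × 180k array of primer-extended double-stranded 36-bp intergenic genomic probes plus negative controls. Binding intensity, read with Alexa488 anti-GST antibody and a 488 nm scan, is the highest Masliner-normalised natural-log median intensity across replicate spots of either probe orientation.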

| Sequence | gcPBM binding intensity (ln) |
| --- | --- |
| CCTAATTTTATTAGGGTGCATTTTTAGTTAAATATA | 11.2 |
| AAGAGGATACACAATGTGCACTTTTTTTTTTTTTTT [GTGCAC_site9415] | 10.5 |
| TATAAATTAAAATGTGTGCACTAAATTGAAATAGAA | 10.7 |
| ATATCCATAATAAAAACATGCAACAGAAAAAAAAAA [TGCATGCA_site497] | 7.14 |
| ATATAAATATAGTGTGCACACACATAATATATATAT [CACACA_site8713] | 8.66 |
| TTATTTTATTTTTTTGTGCACATATATATTTATAAA [GTGCAC_site9615] | 9.43 |
| CATAAAAATGAACATACACACATATATTTATTTATA [CACACA_site7222] | 6.85 |
| GTAATAAGAATTATAGTGCAATGTAATACATTTATA | 7.97 |
| ATGGATTATACGTGCACACATATATACAAATAAATA [CACACA_site640] | 10.5 |
| AAATATATTTTACATTGTACATGAATAAACTATAAA [XGTACX_site2080] | 7.05 |
| TTATATATTTATATATGTACACATTTTACCATTTTT [XGTACX_site2142] | 6.9 |
| TGTAGAAATGGGTGCACACACATATAAAATCTATAT [CACACA_site7224] | 12.2 |
| ATATATATATAAAGTTGTACATTTTTTATTTTTTCA [XGTACX_site7847] | 9.04 |
| AAAAAAAAAAAGAACACACACAGTGCACATTCGGTG [CACACA_site788] | 10.3 |
| TATATATGGGTAACCTTTTTTTTTTTTTTTCGAACA [CACACA_negctrl_site1303] | 6.8 |
| CTAAAAATCTTTTGTTGTACTTTTAGATAATCAGGA [XGTACX_site3968] | 7.06 |
| TTTGAATCCTTATATACACACATTATGTAATATTAT [CACACA_site561] | 7.1 |
| TAATAATTAATTAATATAATATTTTTTCATAATTAT [XGTACX_negctrl_site602] | 6.82 |
| TAAAATAATTTATGCATACACACATATATATATATA [CACACA_site4021] | 9.23 |
| ACAAAATAAACCACGTGTACAAATTTATAATGTGTA [XGTACX_site1153] | 7.21 |
| ATAATTATTTAATATATATATATTATTTCGAATGTT [GTGCAC_negctrl_site688] | 7.03 |
| ATATTATAATTGAAGGTGCAAAATGTAATATAGATA [GTGCAC_site9661] | 10.6 |
| TAGAATAAGATAGATATACACACCATTATAAATATA [CACACA_site2500] | 6.78 |

| Sequence | gcPBM binding intensity (ln) |
| --- | --- |
| TTTTATTTATTATTATGTACACACTATATTAAAACA [XGTACX_site1265] | 7.13 |
| TTTATGAAACAGTGCACACATAAAAATAAATACATA [CACACA_site5631] | 11.2 |
| AGTTTTATATAAGCTTGTACTTAATATTATTAAGTA [XGTACX_site5919] | 6.99 |
| ATTTTCTTTTCCATAGTGCAATATAATTATCCATCA [GTGCAC_site9547] | 8.36 |
| CATACATATACTTTGTGTACATATATATATTATATA [XGTACX_site97] | 7.51 |
| AATATTTTTCAATTTCATGTGCATTCATTGAAGTTA [CACACA_negctrl_site1232] | 7.34 |
| AATGTACACGCACCCACACACAAACAAATATAAATA [CACACA_site7319] | 10.3 |
| TAATAATAATTAAATTGTACATATAATATAATATAA [XGTACX_site8554] | 7.15 |
| ATATATTTTTGTAGTGTGCACGTTTATATGGTGAAA | 10.3 |
| AAGAATATATAGGACACACATACAATAATAAATATA [CACACA_site4119] | 7.25 |
| TATATAACATATGGGACACACATGCAACTGTTATAT [CACACA_site3792] | 7.19 |
| CATTTTATTCTATATGCATGTTAAAAAATGTGTTGA [TGCATGCA_site128] | 7.12 |
| TATATATATATAGACACACACACACCCATATATATA [CACACA_site4117] | 9.12 |
| AAATATAAACTCAGCACACAAACATATATATGTCAT [CACACA_site4004] | 6.91 |
| TATTGAATAAAATGCACACGCATGCGTTATTTATTA [CACACA_site3479] | 6.9 |
| ATTAGTTTACACATATGTACATATATTACAACAAAA [XGTACX_site275] | 7.34 |
| TTATGGTGCAACATTATGCACACCGTTAAATAACTA [CACACA_site3846] | 11.9 |
| TTAAAATGAAGAAGTGCACACATATATATATTTATA [CACACA_site8063] | 10.4 |
| CCGTATATTTTATATAGTACTCATCATATATTTTTA [XGTACX_site5560] | 6.96 |
| CATTTTTTGCTTTCAACACACATACAATATATATAA [CACACA_site6127] | 7.26 |
| AGGATATAAAGTTGTGCATGTCAAGTGCACCGTATT [TGCATGCA_site451] | 12.2 |
| TATATATATATATATGCATGTACATATATTTGTTAT [TGCATGCA_site379] | 9.76 |
| TATATATATAATGTTTGTACATATTAAATATATATG [XGTACX_site407] | 8.3 |

| Sequence | gcPBM binding intensity (ln) |
| --- | --- |
| ACAAAATAATTGTTTACACACCCATTTGTAATTTTA [CACACA_site3615] | 6.88 |
| CATATAAAAAATATGGTGCAGTTTTTTTTTTTTTTT | 10.4 |
| ATTATATAATAATGCATGCACCTTATTTTCATTTCA [GTGCAC_site9922] | 10.7 |
| ATTTATATAAAGAATGTACACACAGAAATGCACCCA [CACACA_site8715] | 11.8 |
| AGCATTTTTCATTTTGCACACATGTTTTATGTGTAT [CACACA_site3454] | 7.11 |
| AGAGACACTTTTTATTGTACAAGAGGAGGTTACCTT [XGTACX_site8768] | 6.61 |
| ATCATATATTATTTATGTACTTATTTATAATAATAT [XGTACX_site8257] | 7.06 |
| TAATTATTTTAAAAAGTGCATTAAAAGATATTAAAT [GTGCAC_site9694] | 8.22 |
| TTTATATTTATCCAAAGTACTTTTTAAAAACATACC [XGTACX_site4518] | 7.36 |
| ATATTACTAATTAATGGTACACGTTATAATAAACTA [XGTACX_site7051] | 7.12 |
| AAAAAAAAAAAAAATAGTACAATACCCAAATATAAC [XGTACX_site6684] | 7.3 |
| TGGCTTATTCAGAAATGTACACATATAAATATATAT [XGTACX_site3765] | 7.11 |
| TCATTTTATTATTCTACACACTTATCTATAATTATA [CACACA_site34] | 7.2 |
| TTTTATCATCTTTTTACATTATGTATAAATATTTTC [CACACA_negctrl_site206] | 6.99 |
| ATTATGCACCAACACACACACACACCCCTAAAAAAT [CACACA_site2568] | 10.8 |
| CCGTTGAACATATATGCACACACATAAAATAAAAAA [CACACA_site8761] | 7.65 |
| ATTTTTTTTTTTTTTTTTTGGTTTTCTTTAGGAGTT [CACACA_negctrl_site1258] | 6.9 |
| ACACATGTATTTGGTGCATGTTGTTAAAAAAATATT [TGCATGCA_site795] | 10.8 |
| TTTTTTTCTATAATACACCAGAAAAAAAAATTAAAA [TGCATGCA_negctrl_site257] | 6.96 |
| ACATAATAAAAATGACGTACAATTTTTTTTTTTCAT [XGTACX_site8340] | 7.01 |
| TTGTTATTCCACCGTTGTACAGTTATATACATACAC [XGTACX_site8296] | 7.31 |
| AGCATTAAAAATGGAATGGAATTAAGCTATATATTA [CACACA_negctrl_site1571] | 6.63 |
| TTTTTTGTTACAACAGTGCAAAAAAACCTTAATGTT | 7.84 |

| Sequence | gcPBM binding intensity (ln) |
| --- | --- |
| TTTTTTGTTATGCGGGTGCATATAATAATGTGATGA | 10.8 |
| GGCATTTTATGAAGTAGTACCATAAATATTAAAGAT [XGTACX_site5287] | 7.32 |
| GTGTGAAACATAAACACACACAAAAAGAAAAAATAG [CACACA_site1227] | 6.91 |
| TTATTTATTTATTCATGTACGTGTATTTTTTAAAAA [XGTACX_site7915] | 7.28 |
| TATATATATAAATGAATGCACTTTAGAAAAAAGTAC | 8.52 |
| TATAATGCTCTTCTTTGTACATATTATGATTATATT [XGTACX_site2332] | 7.15 |
| TATTAATTTATTTGTTGTACGTAAATATGCTTGTTT [XGTACX_site6591] | 7.26 |
| ATCTATATCTATAATACACACATCATAAAATATGTA [CACACA_site7230] | 7.19 |
| AACTCATAGGAGTGTGCACACAAAAAATTAAAAAAA [CACACA_site8996] | 9.24 |
| TTTATGCACGCGTGCACACACATATGAAAAAAGGTA [CACACA_site3315] | 10.4 |
| TATGGAAGAAAATATACACACAAAAAAAAAAAATGG [CACACA_site4924] | 6.99 |
| TGAGTATATATAAATACACACCAAATGTTAATATAT [CACACA_site5022] | 6.8 |
| CCATTTTAAATATGCACACAGATGCACTAACCCATT [CACACA_site1883] | 10.7 |
| TACACATTATGTATCATACACACAAATAAATATATA [CACACA_site608] | 7.1 |
| CTATTTAAAATTTGAACACACATTATTTATTTTAAA [CACACA_site3114] | 6.9 |
| ACATTCAATCTACTGTGTACATATTAAACTTTGAAA [XGTACX_site2913] | 7.49 |
| TATATATATTTTATATGTACGTATGGAACAATATGA [XGTACX_site8167] | 7.38 |
| TAAAGAAATAAATACATACACACATATATATATATA [CACACA_site3363] | 9.69 |
| ATATAAAAATACAGGTGTACATTTTTTCATATTTAT [XGTACX_site6959] | 7.18 |
| TATATATATATGTATGCATGTTGTTTTTTATTTAAT [TGCATGCA_site343] | 9.27 |
| ATCTTATATCGTAGAGATTTTTTTTTTTTTTCATTT [XGTACX_negctrl_site140] | 6.7 |
| TATTTATTGTGACACTTTTATTATTTTATGATAAAA [CACACA_negctrl_site37] | 6.97 |
